# FLuc counter: qHTS profiling assay for firefly luciferase inhibitor/activator using purifed enzyme and Km concentrations of substrates (counterscreen for miR-21 project) | Luciferin 4-monooxygenase (Photinus pyralis), P08659 | purified FLuc, Km substrates, luminescence inhibition | Potency, µM (highest dose often 57.5 µM), for inactives: at the top dose activity change, negative = inhibition, usual class: inhibitors | actives 6.9% (n = 360,000);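 note: plate controls were vehicle for no effect and reference inhibitor for full effect; nearly all actives have a fitted effect of over 55% in size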
# Target sequence (P08659 whole entry, looked up): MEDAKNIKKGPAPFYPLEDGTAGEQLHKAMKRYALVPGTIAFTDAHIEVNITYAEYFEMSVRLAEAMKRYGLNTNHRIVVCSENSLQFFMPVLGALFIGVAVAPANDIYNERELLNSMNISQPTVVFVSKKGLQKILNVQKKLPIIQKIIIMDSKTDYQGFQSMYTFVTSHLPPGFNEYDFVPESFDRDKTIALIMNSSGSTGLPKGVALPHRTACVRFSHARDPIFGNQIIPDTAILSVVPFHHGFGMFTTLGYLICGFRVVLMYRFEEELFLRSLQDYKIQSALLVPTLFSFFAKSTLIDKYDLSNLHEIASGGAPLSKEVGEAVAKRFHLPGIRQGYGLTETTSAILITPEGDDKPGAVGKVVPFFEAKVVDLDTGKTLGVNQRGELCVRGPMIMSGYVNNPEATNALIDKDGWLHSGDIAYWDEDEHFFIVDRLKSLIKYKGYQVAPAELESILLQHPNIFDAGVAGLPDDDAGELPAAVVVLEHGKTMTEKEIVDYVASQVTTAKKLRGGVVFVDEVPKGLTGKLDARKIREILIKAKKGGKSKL
#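 Biochemical qHTS of compounds, final roughly 60 µM downward over six points, against 10 nM purified firefly luciferase using Km concentrations of substrates (10 uM D-luciferin, 10 uM ATP) in Tris acetate pH 7.5 buffer; luminescence output.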
# Rab9 promoter act: qHTS Assay for Rab9 Promoter Activators | Huh7 Rab9 promoter-luciferase reporter, luminescence, 24 h | Potency, µM (highest dose often 9.22 µM), without a hit: top-dose activation, negative = inhibition, actives largely listed as activators | actives 2.8% (n = 320,000); note: % of control where 0% means no effect; nearly all actives have a fitted effect of over 60% in size
#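 Luminescence read-out: Huh7 cells stably expressing Rab9-luciferase, treated 24 h with compound at 37 °C, then lysed with luciferase reagent for 10 min at ambient before reading.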
# ELG1 genotox: qHTS screen for small molecules that induce genotoxicity in human embryonic kidney (HEK293T) cells expressing luciferase-tagged ELG1; actives 1.3% (n = 330,000); HEK293T ELG1-luciferase reporter, luminescence, 16 h; Potency, µM (top dose mostly 46 µM), without a hit: at the top dose activity change, positive = activation, most hits filed as activators; note: % of control where 0% means no effect; nearly all actives have a fitted effect of over 60% in size
#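 After overnight (16 hr) compound treatment at 37 °C, ELG1-luciferase HEK293T cells were lysed with ONE-Glo; luminescence quantified 30 min later at room temperature.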
# NPC1 promoter act: qHTS Assay for NPC1 Promoter Activators | actives 2.4% (n = 320,000) | Potency, µM (doses to about 9.22 µM), without a hit: at the highest dose activation, hits mostly activators | Huh7 NPC1 promoter luciferase reporter, 24 h; note: % of control where 0% means no effect; nearly all actives have a fitted effect of over 60% in size
#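 NPC1 promoter–luciferase Huh7 cells; 24 h compound; luminescence.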
# SMN2 splice enh: qHTS Assay for Enhancers of SMN2 Splice Variant Expression; HEK293 SMN2-luciferase splicing reporter, luminescence, 30-36 h; Potency, µM (series often up to 46.1 µM), without a hit: at the highest dose activity change, positive = activation, usual class: activators; actives 2.8% (n = 210,000); AID 1458, 2008; note: % of control where 0% means no effect; nearly all actives have a fitted effect of over 55% in size
#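 HEK293 cells carry an SMN2 […]–luciferase reporter in which exon 7 inclusion puts luciferase in frame. Cells were plated 10-12 h before compound addition, then incubated 30-36 h at 37C. ONE-Glo luminescence was read; sodium butyrate at 4.5 mM final served as control.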
# ELG1 DNA repair: qHTS screen for small molecules that inhibit ELG1-dependent DNA repair in human embryonic kidney (HEK293T) cells expressing luciferase-tagged ELG1; Potency, µM (doses to about 46.1 µM), for the others: at the top dose activity change, negative = inhibition, most hits filed as inhibitors; AID 504467, 2011; actives 2.3% (n = 330,000); HEK293T ELG1-luciferase reporter, luminescence, 16 h; DNA damage induced by 5-fluorouridine; note: % is set by controls: 0 for no effect and ±100 for the full control effect; nearly all actives have a fitted effect of over 55% in size
#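 Cells (2,000 per well) received 5-fluorouridine plus test compound or DMSO and were incubated 16 hr at 37 °C, 5% CO2. Luciferase activity was read by luminescence 30 min after ONE-Glo addition; signal suppression marked inhibition of damage-induced ELG1 function.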
# The depositor's hits bear a star; ? = inconclusive; . = no result shown; [ ] = remark or other dose. This is a sample that favours compounds with a hit; in the whole collection about 9.2% have one here. Calls come from the whole dose curve; as a rule, active = well fitted curve in the direction sought with a large enough effect; inconclusive = small, poorly fitted or top-dose-only effect, or another doubt; inactive = no such curve, though single readings can be large; an effect the other way counts as inactive or inconclusive. Potency is the fitted concentration of half-maximal effect.
SMILES,FLuc counter,Rab9 promoter act,ELG1 genotox,NPC1 promoter act,SMN2 splice enh,ELG1 DNA repair
Cc1cc(C(=O)NC2CCCc3c2cnn3-c2ccccc2F)nc(C)n1 (stereo not given),-1%,-3%,-1%,5%,.,13µM*
O=C(/C=C/c1ccc2c(c1)OCO2)Nc1cccnc1,2.4µM*,1.3µM*,3.7µM*,2.2µM*,13µM*,?
Nc1cc2nn(-c3ccccc3)nc2cc1Cl,1.3µM*,19%,24%,6%,3.2µM*,?
Cc1cc(C(=O)Nc2sc(C)c(-c3ccc(F)cc3)c2C(N)=O)no1,1.2µM*,3.2µM*,?,3.2µM*,13%,?
COc1ccc2c(c1)CCc1cc(C(=O)N3CCN(c4ccc(N5CCOCC5)nn4)CC3)sc1-2,?,-4%,-29%,-5%,-53%,21µM*
Cc1ccc(-n2nc(C(=O)N3CCN(c4ccccc4)CC3)c(=O)n(C)c2=O)cc1,-2%,.,.,.,.,.
COc1cccc(NC(=O)CSC2=Nc3ccccc3C3=NC(CCC(=O)NC4CCCCC4)C(=O)N23)c1 (stereo not given),2%,.,.,.,.,.
COC(=O)Cc1ccc(NC(=O)c2ccccc2Br)cc1,17µM*,2%,10%,12%,5%,?
CC(=O)c1ccc(N2Cc3ccccc3C2=NC(=O)c2cccs2)cc1,?,?,?,?,14µM*,?
O=C(Nc1ccccc1)Nc1ccc2nnsc2c1,7.6µM*,4µM*,6%,?,.,?
COc1ccc(OC)c(Nc2nn3c(=O)c4ccccc4nc3s2)c1,-4%,.,.,.,.,.
COc1ccc(S(=O)(=O)c2c(Nc3ccc(F)cc3)sc(C(=O)c3ccc(C)cc3C)c2N)cc1,-2%,.,.,.,.,.
Cc1c(C(=O)NC2CCC(C)CC2)oc2ccccc12 (stereo not given),9.5µM*,2.8µM*,?,3.2µM*,.,?
O=C(Nc1nnc(-c2ccco2)s1)C1CCCCC1,?,3.2µM*,9%,3.5µM*,-9%,?
O=C(NCC(c1ccc2c(c1)OCO2)N1CCOCC1)c1cccc(Cl)c1 (stereo not given),-8%,.,.,.,.,.
O=C(/C=C/c1ccc([N+](=O)[O-])cc1)Nc1ncc([N+](=O)[O-])s1,0.12µM*,0.79µM*,?,0.05µM*,0.5µM*,?
Cc1nc2ncnn2c(C)c1CCC(=O)NCc1ccc(Cl)cc1,-4%,.,.,.,4%,.
NC(=O)c1ccccc1NC(=O)CN1CCN(Cc2ccccc2)CC1,-2%,1%,-1%,-1%,.,-2%
COc1ccc(C(=O)COC(=O)/C=C/c2ccccc2[N+](=O)[O-])cc1,.,.,0%,.,.,21%
Cc1ccc(-c2csc(C(C#N)=C3CCCC3)n2)cc1,2.7µM*,4.5µM*,?,3.2µM*,18µM*,?
COc1ccc(CCNC(=O)c2n[nH]c3ccccc23)cc1,21µM*,21%,0%,17%,24%,14%
Cc1cc(=O)oc2cc(NC(=O)C(C)Oc3cccc(Cl)c3)ccc12 (stereo not given),1%,2%,8%,10%,.,?
O=S(=O)(c1ccc(N2CCN(Cc3ccc4c(c3)OCO4)CC2)nc1)N1CCOCC1,-1%,-2%,-10%,-4%,-32%,?
COC(=O)Cc1ccc(NC(=O)c2cccs2)cc1,21µM*,2.8µM*,15%,?,11µM*,?
O=C(NNC(=O)c1cc(-c2ccc(Cl)c(Cl)c2)nc2ccccc12)Nc1ccccc1,6.7µM*,2%,-12%,-1%,-8%,-15%
SMILES,FLuc counter,Rab9 promoter act,ELG1 genotox,NPC1 promoter act,SMN2 splice enh,ELG1 DNA repair
COc1cc(OC)cc(-c2nc3ccccc3c(=O)n2OC(=O)c2ccc(C)c(C)c2)c1,2%,-2%,-9%,-8%,5%[1.84 µM],10µM*
COc1cc(Cl)c(C)cc1NC(=O)c1cnc(N2CCOCC2)c2ccccc12,-15%,.,.,.,.,.
COc1ccc(OC)c(S(=O)(=O)N(C)CC(=O)Nc2ccc3c(c2)OCO3)c1,-13%,0%,4%,-1%,5%,-14%
Cc1cc(Nc2ccccc2)n(C(=O)c2ccc(Cl)cc2)n1,11µM*,8%,11%,17%,20%,?
Cc1ccc(SC[C@H](CC(C)C)N2CCN(C)CCC2=O)cc1,15µM*,3.5µM*,?,?,.,?
Cc1ccc(-c2cc(C(=O)N3CCCc4ccccc43)c3ccccc3n2)cc1,3.4µM*,1%,?,9%,-17%,?
O=C(COc1ccc2cc(-c3ccccc3)c(=O)oc2c1)NCC1CCC(C(=O)O)CC1 (stereo not given),6µM*,2%,9%,-1%,.,?
O=C(COc1ccc(S(=O)(=O)N2CCCC2)cc1)NCc1ccccn1,0%,0%,-2%,-1%,.,2%
COc1cccc(Cn2c(C)c(CNCc3cccc(C)c3)c(C(=O)O)c2C)c1,-9%,.,.,.,-10%,.
CCOC(=O)c1ccccc1NC(=O)COC(=O)CN1C(=O)NC2(CCCC2)C1=O,1%,-1%,5%,-1%,.,13%
CC1CCC(NC(=O)c2ccc(NC(=O)CC3SC(N4CCCC4)=NC3=O)cc2)CC1 (stereo not given),?,2.2µM*,19%,2.5µM*,.,?
Cc1ccc(S(=O)(=O)c2cn(C)c3cc(N4CCCC(C)C4)c(F)cc3c2=O)c(C)c1 (stereo not given),-14%,.,.,.,.,.
COc1ccc(C/C(C)=N/NC(=S)Nc2ccccc2F)cc1,15µM*,2.5µM*,8.2µM*,3.2µM*,-56%,?
O=C(Nc1cc([N+](=O)[O-])ccc1C(=O)NCCN1CCOCC1)c1ccccc1,5%,-2%,4%,1%,.,-5%
Cc1cccc(-n2ncc3c(NC4CCCC4)ncnc32)c1,3µM*,.,.,.,.,.
Cc1onc(-c2ccccc2Cl)c1-c1nc(-c2ccccn2)no1,-8%,0%,-4%,-3%,-10%,3%
COC(=O)CNC(=O)[C@@]1(Cc2ccccc2)C=C[C@@H](C)N1C(=O)c1ccccc1,.,.,.,.,13µM*,.
CCN1CCN(c2nnc(-c3ccccc3)c3ccccc23)CC1,-5%,0%,-3%,2%,.,-9%
